Results filed as inconclusive are left out. Active and inactive are the calls of the source. Rule for the calls: active = hit-call score of the fitted dose curve at least 0.9, where 1 is the maximum; inconclusive = response in the unintended direction; inactive = score below 0.9.
molecular target: Cellular tumor antigen p53 (Homo sapiens) (UniProt P04637); assay: TOX21_p53_BLA_p4_ratio: Tox21 HCT-116 p53 Agonism Beta-lactamase Assay, Ratio, Phase 4 (AID 2283601)
Procedure, shortened: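 HCT116 cells carrying an inducible beta-lactamase reporter were plated at 4000 cells/well, rested 5 h, then exposed to compounds in DMSO (217-fold dilution) for 16 h at 37C. CCF4-AM substrate was loaded 2 h at room temperature; 460/530 nm emission ratio scored gain-of-signal versus DMSO.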

Cellular tumor antigen p53 (Homo sapiens), sequence (P04637 whole entry, looked up): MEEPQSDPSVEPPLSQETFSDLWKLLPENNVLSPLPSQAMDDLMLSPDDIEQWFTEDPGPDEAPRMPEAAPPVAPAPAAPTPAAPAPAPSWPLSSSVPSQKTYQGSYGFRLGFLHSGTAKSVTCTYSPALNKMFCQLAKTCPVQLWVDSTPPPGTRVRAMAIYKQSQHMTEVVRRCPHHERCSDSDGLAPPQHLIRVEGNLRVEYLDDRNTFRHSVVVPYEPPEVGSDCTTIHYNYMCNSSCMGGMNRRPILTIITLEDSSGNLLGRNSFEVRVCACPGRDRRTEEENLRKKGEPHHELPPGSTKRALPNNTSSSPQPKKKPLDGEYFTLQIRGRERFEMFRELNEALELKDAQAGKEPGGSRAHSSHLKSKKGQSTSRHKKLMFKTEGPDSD

Compound | outcome | AC50
N[C@H](C(=O)O)[C@@H](O)c1ccc(O)c(O)c1 | inactive | 
CCN(CCCc1ccccc1)CCCc1ccccc1 | inactive | 
O=[N+]([O-])c1cc(Cl)c(Cl)c(Cl)c1Cl | inactive | 
CN(C)c1ccc(SC#N)cc1 | inactive | 
C=COCCCCO | inactive | 
O=C(c1ccc(F)cc1)C1CCN(CCn2c(=S)[nH]c3ccccc3c2=O)CC1 | inactive | 
C[n+]1ccn(Cc2ccccc2)c1 | inactive | 
O=C(CCN1CCN(CCO)CC1)N1c2ccccc2Sc2ccc(C(F)(F)F)cc21 | inactive | 
CCN(CC)CCNC(=O)c1cc(S(C)(=O)=O)ccc1OC | inactive | 
COc1ccc(-c2cc(C(F)F)nn2-c2ccc(S(N)(=O)=O)cc2)cc1F | inactive | 
CC=C(Cl)Cl | inactive | 
O=C1CCCc2ccccc21 | inactive | 
C/C(=C\C(=O)OCCCCCCCCC(=O)O)C[C@@H]1OC[C@H](C[C@@H]2O[C@H]2[C@@H](C)[C@H](C)O)[C@@H](O)[C@H]1O | inactive | 
C[N+](C)(C)CC(O)CCl (stereo not given) | inactive | 
NS(=O)(=O)c1ccccc1Cl | inactive | 
CC(C)(O/N=C(\C(=O)N[C@@H]1C(=O)N2C(C(=O)[O-])=C(C[n+]3ccccc3)CS[C@H]12)c1csc(N)n1)C(=O)O | inactive | 
OCc1c2ccccc2cc2ccccc12 | inactive | 
Nc1nc2c(ncn2COC(CO)CO)c(=O)[nH]1 | inactive | 
CC(=O)c1ccc2ccc3ccccc3c2c1 |  | 78.9 µM (active)
Nc1ccc(C(=O)O)c(O)c1 | inactive | 
Cc1ccccc1C(=O)O | inactive | 
O=C(O)C(O)[C@H](O)[C@@H](O)[C@H](O)[C@H](O)CO (stereo not given in full) | inactive | 
Cn1nnnc1SCC1=C(C(=O)O)N2C(=O)[C@@H](NC(=O)[C@H](O)c3ccccc3)[C@H]2SC1 | inactive | 
Nc1nc(N)c(-c2ccccc2)s1 | inactive | 
CCCCOCCCC | inactive | 
CC(C)(O)c1ccccc1 | inactive | 
Cc1cc(C)cc([N+](=O)[O-])c1 | inactive | 
O=C(O)[C@H]1/C(=C/CO)O[C@@H]2CC(=O)N21 | inactive | 
CN1CCN(C2=Nc3ccccc3Oc3ccc(Cl)cc32)CC1 | inactive | 
CC#CCC(C)[C@H](O)/C=C/[C@@H]1[C@H]2C/C(=C/CCCC(=O)O)C[C@H]2C[C@H]1O (stereo not given in full) | inactive | 

From PubChem BioAssay (EPA / NIEHS)
